39 compounds from PubChem BioAssay (Tox21) can be followed below.

Values joined by “and” are separate entries in the source; they are usually repeats but may differ in a detail not shown here. Equal values may be shown once. Records with an inconclusive call do not appear. Unmarked numbers belong to inactive results. Active and inactive are the calls of the source. Calls come from the whole dose curve; as a rule, active = well fitted curve in the direction sought with a large enough effect in the repeat runs; inconclusive = weak or mixed curves; inactive = no such curve, though single readings can be large; an effect the other way counts as inactive or inconclusive.
% is set by controls: 0 for no effect and ±100 for the full control effect; potency is the fitted concentration of half-maximal effect.

Nuclear receptor subfamily 1 group I member 3 (Homo sapiens), sequence (Q14994 whole entry, looked up): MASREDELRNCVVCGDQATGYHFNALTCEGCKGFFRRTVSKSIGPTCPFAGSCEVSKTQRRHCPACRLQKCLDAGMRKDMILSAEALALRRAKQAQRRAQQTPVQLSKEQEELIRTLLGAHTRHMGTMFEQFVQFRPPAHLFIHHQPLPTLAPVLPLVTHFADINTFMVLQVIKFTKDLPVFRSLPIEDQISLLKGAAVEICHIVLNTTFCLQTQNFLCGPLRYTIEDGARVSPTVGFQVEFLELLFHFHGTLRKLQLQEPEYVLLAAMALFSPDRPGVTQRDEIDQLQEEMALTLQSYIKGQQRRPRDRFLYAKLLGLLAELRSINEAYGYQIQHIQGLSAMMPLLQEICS
Luciferin 4-monooxygenase (Photinus pyralis), sequence (P08659 whole entry, looked up): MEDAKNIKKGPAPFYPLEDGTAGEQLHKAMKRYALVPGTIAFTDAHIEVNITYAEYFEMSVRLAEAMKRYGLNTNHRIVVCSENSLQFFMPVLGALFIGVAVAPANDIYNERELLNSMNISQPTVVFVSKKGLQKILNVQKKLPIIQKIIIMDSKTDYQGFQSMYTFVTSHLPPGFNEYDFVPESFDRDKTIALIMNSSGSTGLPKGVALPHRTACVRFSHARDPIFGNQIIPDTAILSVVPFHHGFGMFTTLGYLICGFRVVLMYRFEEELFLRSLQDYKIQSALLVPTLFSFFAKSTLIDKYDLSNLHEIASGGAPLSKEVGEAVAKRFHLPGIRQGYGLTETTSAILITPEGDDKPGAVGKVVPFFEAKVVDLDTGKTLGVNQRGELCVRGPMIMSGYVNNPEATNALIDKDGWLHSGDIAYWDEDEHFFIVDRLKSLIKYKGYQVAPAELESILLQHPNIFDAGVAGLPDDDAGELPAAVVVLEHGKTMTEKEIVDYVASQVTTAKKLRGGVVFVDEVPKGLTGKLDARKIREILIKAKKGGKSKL

The target of one assay is Luciferin 4-monooxygenase (Photinus pyralis) (UniProt P08659). Put plainly: qHTS assay to identify small molecule inhibitors of firefly luciferase (AID 1224835). Note: nearly all actives have a fitted effect of over 25% in size. As to conditions: purified P. pyralis luciferase, luminescence inhibition; series mostly up to 115 µM; activity change, negative = inhibition: at the top concentration. A digest of the protocol:
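Biochemical qHTS: compounds run as interplate titrations against purified firefly enzyme, with D-luciferin and ATP each at its KM concentration. Light output recorded by CCD imaging.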
(In general: Quantitative high-throughput screening tests each substance at several concentrations.)
For the compound `CN1C(=O)CN=C(c2ccccc2)c2cc([N+](=O)[O-])ccc21`, the “activity change, negative = inhibition” value was 0.791% [at 52.9 µM].
The same measure, in the same setting: as for `C1CCNCC1`, the figure is 1.98%; as for `COc1ccc2c(c1OC)C(=O)O[C@H]2[C@@H]1c2cc3c(cc2CCN1C)OCO3`, 4.59% [at 52.9 µM].
Take `CNC(=O)Oc1cccc(N=CN(C)C)c1`: the “activity change, negative = inhibition” value is -0.619%.
Still for that read-out and setting: as for `OCCCl`, the figure is 4.14%.
On to `CC(C)[C@@H](C(=O)O[C@@H](C#N)c1cccc(Oc2ccccc2)c1)c1ccc(Cl)cc1`, for which the Potency result is “inactive”.
For `O=C(O)C(O)C(O)C(=O)O` (configuration not stated), the “activity change, negative = inhibition” value was 0.954%.
Same read-out and setting: the result for `Cc1cnc(C2=NC(C)(C(C)C)C(=O)N2)c(C(=O)O)c1` (configuration not stated) reads -0.908%.
`CCCCCCCCn1sccc1=O`: the Potency was 35.7 µM (active) and 41.8 µM (active).
`Cc1nc2ccccc2c(=O)n1-c1ccccc1Cl`: the “activity change, negative = inhibition” value was -0.585%.
As to `C[N+]1(CCC(C(N)=O)(c2ccccc2)c2ccccc2)CCCCC1`, the “activity change, negative = inhibition” value was -1.04% [at 52.9 µM].
As for `Cc1ccccc1`, the “activity change, negative = inhibition” value is -1.8%.
For `CC1(C)[C@H](C(=O)O[C@H](C#N)c2cccc(Oc3ccccc3)c2)[C@@H]1C=C(Br)Br`, the Potency entry is “inactive”.
On the same count and under the same terms, as for `C[Si](Cn1cncn1)(c1ccc(F)cc1)c1ccc(F)cc1`, the entry is “inactive”.
Take `C=CCc1ccccc1O`: the “activity change, negative = inhibition” value is -1.56%.
The same measure, in the same setting: as for `O=C(NCNC(=O)NC1C(=O)NC(=O)N1CO)NC1C(=O)NC(=O)N1CO` (configuration not stated), the figure is 2.55%.

Test system in the next assay: not listed separately
Put plainly: qHTS assay to identify small molecule agonists of the constitutive androstane receptor (CAR) signaling pathway - cell viability counter screen (AID 1224836). Note: nearly all actives have a fitted effect of over 45% in size. As to conditions: HepG2-CYP2B6-hCAR viability, CellTiter-Fluor, 23 h, PK11195 added to every well; series mostly up to 92.4 µM; viability change, negative = cytotoxic: at the top concentration. An outline of the steps: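 Compound titrations (15 concentrations) went onto HepG2-CYP2B6-hCAR cells 4 h after seeding, alongside PK11195 at a final 0.75 uM; a 23 h, 37 C/5% CO2 incubation preceded CellTiter-Fluor viability measurement.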
Turning to `O=C(O)CCCOc1ccc(Cl)cc1Cl`, the Potency result is “inactive”.
As for `O=[N+]([O-])/C=C/c1ccccc1`, the Potency was 27.8 µM (active) and 24.3 µM (active).
In the case of `O=S(=O)(c1ccccc1)c1ccccc1`, the “viability change, negative = cytotoxic” value is -21.3%.
`Clc1ccc2ccccc2c1`: the “viability change, negative = cytotoxic” value is 4.52%.
Same read-out and setting: the result for `O=C(NC(=O)c1cc(F)c(F)cc1Cl)Nc1cc(F)ccc1N1CCC(C(=O)O)CC1` reads -4.48% [at 42.5 µM]; that for `Clc1ccccc1`, 0%.
Regarding `O=C(O)COc1cc(Cl)c(Cl)cc1Cl`, the Potency entry is “inactive”.
Take `SCc1ccccc1`: the “viability change, negative = cytotoxic” value is 3.82%.
As to `O=C(O)c1ccc(=O)[nH]c1`, the “viability change, negative = cytotoxic” value is 4.93% [at 42.5 µM].
In the case of `CCC[N+](CCC)(CCC)CCC`, the “viability change, negative = cytotoxic” value is 4.95%.
Consider `CCCCC(CC)COC(=O)c1c(Br)c(Br)c(Br)c(Br)c1C(=O)OCC(CC)CCCC` (configuration not stated), for which the “viability change, negative = cytotoxic” value was 1.86% [at 42.5 µM].
With `CC(C)C1(C)N=C(c2ncccc2C(=O)O)NC1=O` (configuration not stated), the “viability change, negative = cytotoxic” value was 0.634%.
Same read-out and setting: as for `O=S(=O)(Cl)Cl`, the figure is 7.2%; as for `CCCC1CCCCN1` (configuration not stated), 2.08% [at 42.5 µM].
Turning to `CCCC[P+](CC)(CCCC)CCCC` (tested in a mixture with another compound), the “viability change, negative = cytotoxic” value is 1.45%.
For the compound `O=C(O)C(F)(F)C(F)(F)C(F)(F)C(F)(F)C(F)(F)C(F)(F)C(F)(F)C(F)(F)F`, the “viability change, negative = cytotoxic” value was -2.01%.
`CCOP(=O)(O)C(N)=O`: the “viability change, negative = cytotoxic” value was 1.14%.
Turning to `C[C@]12C=CC3=C4CCC(=O)C=C4CC[C@H]3[C@@H]1CC[C@@H]2O`, the Potency result is “inactive”.
With `CC(C)(C)NCC(O)c1ccccc1Cl` (configuration not stated), the “viability change, negative = cytotoxic” value is 3.07% [at 42.5 µM].
For the compound `Cc1ncc(C[n+]2csc(CCO)c2C)c(N)n1`, the “viability change, negative = cytotoxic” value is 0.866%.
For `COP(=O)(OC)OC(Br)C(Cl)(Cl)Br` (configuration not stated), the Potency result was “inactive”.
Take `C=C(C)C(=O)OCCCCOC(=O)C(=C)C`: the “viability change, negative = cytotoxic” value was -0.0457%.
`C=CCc1ccc(OC(=O)Cc2ccccc2)c(OC)c1`: the “viability change, negative = cytotoxic” value was -0.18%.

Test system in a further assay: not listed separately
Put plainly: qHTS assay to identify small molecule antagonists of the constitutive androstane receptor (CAR) signaling pathway - cell viability counter screen (AID 1224837). Note: nearly all actives have a fitted effect of over 45% in size. As to conditions: HepG2-CYP2B6-hCAR viability, CellTiter-Fluor, 23 h, co-treated with 50 nM CITCO; series mostly up to 92.4 µM; activity change, negative = cytotoxicity: at the top concentration. A digest of the protocol:
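Cells are seeded, rested 4 hr at 37 C/5% CO2, dosed with compound (15-point series) and 50 nM CITCO, incubated a further 23 hr, and then CellTiter-Fluor reagent is added before fluorescence is read. The line is HepG2 with stable hCAR and CYP2B6-2.2kb.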
Turning to `C1CCNCC1`, the “activity change, negative = cytotoxicity” value is 0.984%.
Regarding `O=C(O)CCCOc1ccc(Cl)cc1Cl`, the Potency entry is “inactive”.
Regarding `O=[N+]([O-])/C=C/c1ccccc1`, the Potency is 30.6 µM (active).
As to `O=S(=O)(c1ccccc1)c1ccccc1`, the “activity change, negative = cytotoxicity” value is -10.6%.
For `Clc1ccc2ccccc2c1`, the “activity change, negative = cytotoxicity” value was -2.62%.
Still for that read-out and setting: the result for `O=C(NC(=O)c1cc(F)c(F)cc1Cl)Nc1cc(F)ccc1N1CCC(C(=O)O)CC1` reads -9.69% [at 42.5 µM]; that for `Clc1ccccc1`, 2.69%.
`O=C(O)COc1cc(Cl)c(Cl)cc1Cl`: the Potency entry was “inactive”.
As to `SCc1ccccc1`, the “activity change, negative = cytotoxicity” value was 7.66%.
Still for that read-out and setting: the result for `O=C(O)c1ccc(=O)[nH]c1` reads 1.82% [at 42.5 µM].
Same read-out and setting: as for `Cc1cnc(C2=NC(C)(C(C)C)C(=O)N2)c(C(=O)O)c1` (configuration not stated), the figure is -1.17%; as for `CCC[N+](CCC)(CCC)CCC`, 3.35%.
As for `CCCCCCCCn1sccc1=O`, the Potency is 30.7 µM (active) and 5.71 µM (active).
For the compound `CCCCC(CC)COC(=O)c1c(Br)c(Br)c(Br)c(Br)c1C(=O)OCC(CC)CCCC` (configuration not stated), the “activity change, negative = cytotoxicity” value is 1.75% [at 42.5 µM].
The same measure, in the same setting: the result for `CC(C)C1(C)N=C(c2ncccc2C(=O)O)NC1=O` (configuration not stated) reads 1.37%.
On the same count and under the same terms, the result for `O=S(=O)(Cl)Cl` reads 9.88%; that for `CCCC1CCCCN1` (configuration not stated), 3.66% [at 42.5 µM].
Regarding `CC1(C)[C@H](C(=O)O[C@H](C#N)c2cccc(Oc3ccccc3)c2)[C@@H]1C=C(Br)Br`, the Potency entry is “inactive”.
As to `CCCC[P+](CC)(CCCC)CCCC` (tested in a mixture with another compound), the “activity change, negative = cytotoxicity” value was 4.29%.
With `C[Si](Cn1cncn1)(c1ccc(F)cc1)c1ccc(F)cc1`, the “activity change, negative = cytotoxicity” value is -18.7%.
Regarding `O=C(O)C(F)(F)C(F)(F)C(F)(F)C(F)(F)C(F)(F)C(F)(F)C(F)(F)C(F)(F)F`, the “activity change, negative = cytotoxicity” value is 3.78%.
On the same count and under the same terms, as for `CCOP(=O)(O)C(N)=O`, the figure is 3.57%.
Take `C[C@]12C=CC3=C4CCC(=O)C=C4CC[C@H]3[C@@H]1CC[C@@H]2O`: the Potency result is “inactive”.
For the compound `CC(C)(C)NCC(O)c1ccccc1Cl` (configuration not stated), the “activity change, negative = cytotoxicity” value was -8.55% [at 42.5 µM].
The same measure, in the same setting: as for `C=CCc1ccccc1O`, the figure is -0.527%; as for `Cc1ncc(C[n+]2csc(CCO)c2C)c(N)n1`, 1.4%.
For `COP(=O)(OC)OC(Br)C(Cl)(Cl)Br` (configuration not stated), the Potency entry is “inactive”.
On to `C=C(C)C(=O)OCCCCOC(=O)C(=C)C`, for which the “activity change, negative = cytotoxicity” value is 2.06%.
Still for that read-out and setting: the result for `C=CCc1ccc(OC(=O)Cc2ccccc2)c(OC)c1` reads 0.621%.

Another assay concerns the target Nuclear receptor subfamily 1 group I member 3 (Homo sapiens) (UniProt Q14994). Put plainly: qHTS assay to identify small molecule antagonists of the constitutive androstane receptor (CAR) signaling pathway (AID 1224838).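 Note: HepG2 cells stably expressing hCAR with CYP2B6 luciferase reporter stimulated by CITCO; nearly all actives have a fitted effect of over 40% in size.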 As to conditions: HepG2-CYP2B6-hCAR luciferase, CITCO-stimulated, 24 h; series mostly up to 92.4 µM; activity, negative = inhibition: at the top concentration. An outline of the steps:
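Luminescence from a CYP2B6-2.2kb promoter reporter in hCAR-expressing HepG2 cells reflects CAR signaling. Cells received compounds at 15 concentrations and 50 nM CITCO (final), then incubated 24 h at 37 C/5% CO2.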
Regarding `CN1C(=O)CN=C(c2ccccc2)c2cc([N+](=O)[O-])ccc21`, the “activity, negative = inhibition” value is 9.69% [at 42.5 µM].
For the compound `O=C(O)CCCOc1ccc(Cl)cc1Cl`, the Potency entry is “inactive”.
Regarding `COc1ccc2c(c1OC)C(=O)O[C@H]2[C@@H]1c2cc3c(cc2CCN1C)OCO3`, the “activity, negative = inhibition” value was 38.2% [at 42.5 µM].
`CNC(=O)Oc1cccc(N=CN(C)C)c1`: the “activity, negative = inhibition” value was 20.5%.
For `OCCCl`, the “activity, negative = inhibition” value is 1.22%.
With `O=[N+]([O-])/C=C/c1ccccc1`, the Potency is 24.7 µM (active) and 24.3 µM (active).
With `O=S(=O)(c1ccccc1)c1ccccc1`, the “activity, negative = inhibition” value is 58.7%.
Still for that read-out and setting: as for `Clc1ccc2ccccc2c1`, the figure is 7.45%.
Same read-out and setting: the result for `Clc1ccccc1` reads 18.6%.
For the compound `SCc1ccccc1`, the “activity, negative = inhibition” value was 15.3%.
On the same count and under the same terms, as for `O=C(O)c1ccc(=O)[nH]c1`, the figure is -7.55% [at 42.5 µM]; as for `CCC[N+](CCC)(CCC)CCC`, 12.7%; as for `Cc1nc2ccccc2c(=O)n1-c1ccccc1Cl`, 69.9%.
On the same count and under the same terms, the result for `CCCCC(CC)COC(=O)c1c(Br)c(Br)c(Br)c(Br)c1C(=O)OCC(CC)CCCC` (configuration not stated) reads -7.43% [at 42.5 µM]; that for `CC(C)C1(C)N=C(c2ncccc2C(=O)O)NC1=O` (configuration not stated), -5.18%; that for `O=S(=O)(Cl)Cl`, -1.42%.
On the same count and under the same terms, as for `Cc1ccccc1`, the figure is 16.9%.
Regarding `CCOP(=O)(O)C(N)=O`, the “activity, negative = inhibition” value was 29.8%.
`C[C@]12C=CC3=C4CCC(=O)C=C4CC[C@H]3[C@@H]1CC[C@@H]2O`: the Potency result is “inactive”.
As to `CC(C)(C)NCC(O)c1ccccc1Cl` (configuration not stated), the “activity, negative = inhibition” value was 5.39% [at 42.5 µM].
Take `Cc1ncc(C[n+]2csc(CCO)c2C)c(N)n1`: the “activity, negative = inhibition” value was 3.35%.
Still for that read-out and setting: the result for `COP(=O)(OC)OC(Br)C(Cl)(Cl)Br` (configuration not stated) reads -28.6%.
As for `C=C(C)C(=O)OCCCCOC(=O)C(=C)C`, the “activity, negative = inhibition” value is 2.37%.
On the same count and under the same terms, as for `C=CCc1ccc(OC(=O)Cc2ccccc2)c(OC)c1`, the figure is 25.9%.
